# MsrA inh: bovine MsrA enzyme inhibitors, primary screen, biochemical, absorbance, HTS; purified bovine MsrA, absorbance read-out; inhibition, % at 15.5 µM; 360,000 tested, 0.75% active; in the data active means inhibition above about 4.5%;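 further: 0% = vehicle wells with enzyme and 100% = reference inhibitor wells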
# SUMO Mot1 rescue: yeast Mot1-301 growth rescue at high temperature, primary screen, SUMOylation pathway inhibitor project, S. cerevisiae, ATP luminescence, 38.5C; S. cerevisiae Mot1-301 growth rescue; percent above DMSO median, 100 means doubled; growth rescue, % at 18.8 µM; 320,000 tested, 1% active; AID 2716, 2010;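 active means every valid replicate shows activation above 250% relative to neutral control wells; inactive means the rest, any valid replicate at or below 250%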;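 further: OY570 slx delta 5 strain wells were the positive control but not used for scaling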
# PKA-R1A act: activators of PKA-R1A holoenzyme, primary screen, biochemical, fluorescence polarization, Cy5-IP20, bovine R1A, mouse PKAc | 340,000 tested, 0.083% active | activation, % at 11.4 µM | cAMP-dependent protein kinase type I-alpha regulatory subunit (Bos taurus) + … | PKA-R1A dissociation; scaled: DMSO 0%, 113 µM cGMP 100%;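 active means percent activation above the mean of all tested compounds plus 3 SD, cut at about 19% in these data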;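 further: higher means more PKAc released from R1A so a rise in polarization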
# MsrA act: bovine MsrA enzyme activators, primary screen, biochemical, absorbance, HTS | purified bovine MsrA, absorbance read-out | Methionine sulfoxide reductase A (Bos taurus) | 360,000 tested, 0.3% active | activation, % at 10.6 µM; in the data active means activation above about 7.5%;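 further: 0% = vehicle and 100% = reference activator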
# PKA-R2B act: activators of PKA-R2B holoenzyme, primary screen, biochemical, fluorescence polarization, Cy5-IP20, human; cAMP-dependent protein kinase catalytic subunit beta (Homo sapiens) + cAMP-dependent …; PKA-R2B holoenzyme dissociation; R2B truncated from residue 108, S112A mutant; 0% DMSO only, 100% 113 µM cGMP; activation, % at 11.4 µM; AID 504700, 2011; 340,000 tested, 0.079% active;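 active means activation above a cutoff set at the mean over all compounds plus 3 SD, cut at about 18% in these data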;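 further: higher means more holoenzyme dissociation and a rise in polarization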
# Target sequence (P31323 whole entry, looked up, other chains not shown, the tested form may be a part): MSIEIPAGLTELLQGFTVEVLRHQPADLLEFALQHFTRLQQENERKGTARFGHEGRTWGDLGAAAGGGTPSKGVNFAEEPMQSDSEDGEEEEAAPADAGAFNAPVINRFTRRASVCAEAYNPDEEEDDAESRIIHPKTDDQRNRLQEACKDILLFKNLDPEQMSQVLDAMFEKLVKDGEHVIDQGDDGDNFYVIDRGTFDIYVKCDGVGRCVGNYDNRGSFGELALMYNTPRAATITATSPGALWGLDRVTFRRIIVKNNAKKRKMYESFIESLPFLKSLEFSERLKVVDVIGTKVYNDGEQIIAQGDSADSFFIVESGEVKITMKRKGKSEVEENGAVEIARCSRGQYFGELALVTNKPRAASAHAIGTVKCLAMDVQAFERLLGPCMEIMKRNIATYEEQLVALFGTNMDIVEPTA
# An asterisk follows results filed as active; x = not tested or not shown; + = active, no number. A selection: hits, their analogues and other compounds. The true share with any hit is near 2%.
SMILES,MsrA inh,SUMO Mot1 rescue,PKA-R1A act,MsrA act,PKA-R2B act
Cc1ccccc1C(=O)N[C@H](C(=O)N1CCC[C@H]1C(=O)NCCc1ccccc1Cl)C(C)C,0,x,x,x,x
C[C@H](CO)N1C[C@H](C)[C@H](CN(C)C(=O)Nc2ccc(N3CCCCC3)cc2)OCc2cnnn2CCCC1=O,0,x,x,x,x
CC(=O)c1ccc(N2CCN(C(=O)CCCn3c(=S)[nH]c4cc5c(cc4c3=O)OCO5)CC2)cc1,1,298*,-11,1,-6
COCCN1Cc2cc(C(=O)OC)c3c(c2C1=O)c1cc(OC)ccc1n3S(=O)(=O)c1ccc(C)cc1,1,x,x,x,x
CC1CCC(C(C)C)C(OC(=O)COC(=O)c2ccc(N)cc2)C1 (stereo unspecified),-1,21,5,-4,-5
CCOc1ccc(-c2cc(C(=O)NCCCN3CCN(CC)CC3)c3ccccc3n2)cc1,4.6*,-2,6,-1,7
CN1CCN(C2=C(NS(=O)(=O)c3ccccc3)C(=O)c3ccccc3C2=O)CC1,x,0,-9,15*,3
CCCCc1c(-c2ccccc2OC)ncn1C(C)c1ccc(Cl)cc1 (stereo unspecified),0,x,x,x,x
CN1/C(=C\C(=O)Nc2ccc(Br)cc2)C(C)(C)c2ccccc21,1,118,-15,-12,-16
CCC(C)Nc1cc(C)nc2ncnn12 (stereo unspecified),2,+,2,-3,9
CCOC(=O)C1CCCN(C(=O)C2CCC(CNS(=O)(=O)c3ccc(NC(C)=O)cc3)CC2)C1 (stereo unspecified),0,282*,5,0,15
C/C(=N\Nc1ccc([N+](=O)[O-])cc1)c1ccc(O)cc1,2,337*,x,-6,x
Cc1c(N=Cc2nc3ccccc3n2C)c(=O)n(-c2ccccc2)n1C,5.1*,6,7,-6,-3
COC(=O)C1=C(C)N(Cc2cccc(C(F)(F)F)c2)C(=NCc2cc(OC)c(OC)c(OC)c2)NC1CCc1ccccc1 (stereo unspecified),-1,x,x,x,x
Cc1cccc(NS(=O)(=O)c2ccc(C3CCCCC3)cc2)c1,0,792*,1,1,-2
CCOC(=O)c1ccc(N2C(=O)Cc3ccccc3C2=O)cc1,0,-4,4,-4,-15
Cc1ccnc(NC(=O)Cc2ccc([N+](=O)[O-])cc2)c1,-1,364*,7,-1,6
CN(C)c1ccc(/C=N\NC(=O)c2csnn2)cc1,7.3*,8,-9,-14,-15
NC(=S)N=Nc1c(O)n(CCCl)c2ccccc12,4.6*,-32,x,-2,x
Cc1ccc(Nc2ccc3nonc3c2[N+](=O)[O-])cc1,1,6,-6,-1,12
Cc1[nH]nc2c1C(c1cccc(C(F)(F)F)c1)NC2=O (stereo unspecified),0,x,x,x,x
CS(=O)(=O)N1CCN(C(=O)CCC2CCCC2)CC1,-1,332*,-3,1,-1
Cc1ccc(S(=O)(=O)NCC(=O)OCC(=O)c2ccc(Cl)s2)cc1,0,353*,9,-8,-11
COc1ccc(CSc2nnc(SCc3ccc([N+](=O)[O-])cc3)s2)cc1,1,-1,19*,-5,13
Cc1cc2c(c(=O)o1)[C@@]1(C(=O)N(C)c3ccccc31)C1=C(CCCC1=O)O2,0,x,x,x,x
SMILES,MsrA inh,SUMO Mot1 rescue,PKA-R1A act,MsrA act,PKA-R2B act
O=C(NCC(c1cccs1)N1CCOCC1)c1ccccc1NS(=O)(=O)c1ccc(Cl)c([N+](=O)[O-])c1 (stereo unspecified),0,-24,2,-4,-6
O=C1CCn2nc(-c3ccc(Cl)cc3)cc2N1,0,605*,-1,-1,5
COc1ccc(NC(=O)CC(Cc2ccccc2)C(=O)O)cc1 (stereo unspecified),-1,282*,-4,-1,0
CC1(C)S[C@@H]2[C@H](NC(=O)COc3ccccc3)C(=O)N2C1C(=O)OCC1CCCCC1 (stereo partly specified),1,327*,-2,1,-7
Cc1cc(C)c2c(=O)n(CC(=O)NCCCN3CCN(c4ccccc4F)CC3)sc2n1,x,42,x,x,x
COC(=O)C(=CC(=CN(C)C)C=C(C(=O)OC)C(=O)OC)C(=O)OC,4.5*,11,-2,-5,2
COc1cccc(C=NNC(=S)NC2CC3CCC2C3)c1O (stereo unspecified),1,x,x,x,x
Cc1ccc(-c2nc3c(=O)n(C)c4ccccc4c3o2)cc1,0,-6,1,0,-3
CC(C)c1ccc(CNC(=O)C(=O)NCCCn2ccnc2)cc1,0,-6,-17,-4,-9
Cc1ccc(/C=N/NC(=O)c2ccco2)cc1,0,72,x,-4,x
CCC(CC)c1nnc(NC(=O)c2cc(C(=O)OC)cc([N+](=O)[O-])c2)s1,2,400*,-11,-9,-6
Cc1ccc(NC(=O)C(=O)NCCCN2CCCC2=O)cc1,1,433*,4,-10,6
CC(OC(=O)c1ccc(-c2ccc(O)cc2)cc1)C(=O)NC1CCCCC1C (stereo unspecified),0,750*,10,1,-9
Cc1ccc(C(=O)N/N=C\c2cccnc2)s1,2,0,-9,-2,5
O=C(Nc1ccc(NC(=O)c2cc([N+](=O)[O-])ccc2N2CCOCC2)cc1)c1cccs1,4.6*,-7,-6,-5,0
O=C(CN1C(=O)N/C(=C\c2ccccc2OCc2ccc(C(=O)O)cc2)C1=O)Nc1ccccc1F,4.6*,12,-1,-6,0
COC(=O)/C=C1/S/C(=N/N=C/c2ccco2)NC1=O,4.6*,-4,x,-6,x
COC(=O)c1c(-c2ccc(OC)cc2)c2c(c3c4cc(OC)ccc4n(C(=O)c4ccccc4)c13)C(=O)N(C)C2,0,x,x,x,x
CSc1nncc(/C(C)=N\Nc2ccccc2)n1,2,297*,5,1,-2
Cc1cc(C)nc(NNC2=CC(=[N+]3CCCCC3)CC(C)(C)C2)n1,3,0,-3,-11,2
COc1ccccc1CCn1cnc(-c2cccc(Br)c2)c1C(C)C,0,x,x,x,x
O=S(=O)(c1ccc(Cl)cc1)c1snnc1-c1ccccc1,0,307*,-12,-4,-5
Cc1ccc(NC(=O)CN(c2cc(C)cc(C)c2)S(=O)(=O)c2c(C)noc2C)nc1,-1,-16,-6,-2,-4
O=C(Nn1c(O)c(C=C2N=c3ccccc3=N2)sc1=S)c1ccccc1Cl,1,-9,-17,-13,-14
Nc1[nH]c(C(=O)c2ccc(Br)cc2)c(-c2c(F)cccc2F)c1C(=O)NCCc1c[nH]c2ccccc12,0,x,x,x,x
CCOC(=O)C1CCN(C2CC(=O)N(c3ccc(OCC)cc3)C2=O)CC1 (stereo unspecified),-1,318,-5,7,-6
CC(=O)c1c(OC(=O)c2ccco2)c2ccccc2n1C,4.6*,132,3,-2,3
